# ChEMBL document CHEMBL3988442, “University of Dundee, Small-Polar-MMV Screening Library” (2021)
# For some of these results: Measured potencies and affinities stand elsewhere.
# What was measured:
# Parameters in all cases: scale not given: direction of the effect not stated beside the values
# [1] = molecular target: Protein translocase subunit SecA (Escherichia coli (strain K12)) (UniProt P10408); assay: Assay to Identify E. coli SecA ATPase Inhibitors; assay type: functional; conditions: 30 µM
# Sequence of Protein translocase subunit SecA (Escherichia coli (strain K12)) (P10408 whole entry): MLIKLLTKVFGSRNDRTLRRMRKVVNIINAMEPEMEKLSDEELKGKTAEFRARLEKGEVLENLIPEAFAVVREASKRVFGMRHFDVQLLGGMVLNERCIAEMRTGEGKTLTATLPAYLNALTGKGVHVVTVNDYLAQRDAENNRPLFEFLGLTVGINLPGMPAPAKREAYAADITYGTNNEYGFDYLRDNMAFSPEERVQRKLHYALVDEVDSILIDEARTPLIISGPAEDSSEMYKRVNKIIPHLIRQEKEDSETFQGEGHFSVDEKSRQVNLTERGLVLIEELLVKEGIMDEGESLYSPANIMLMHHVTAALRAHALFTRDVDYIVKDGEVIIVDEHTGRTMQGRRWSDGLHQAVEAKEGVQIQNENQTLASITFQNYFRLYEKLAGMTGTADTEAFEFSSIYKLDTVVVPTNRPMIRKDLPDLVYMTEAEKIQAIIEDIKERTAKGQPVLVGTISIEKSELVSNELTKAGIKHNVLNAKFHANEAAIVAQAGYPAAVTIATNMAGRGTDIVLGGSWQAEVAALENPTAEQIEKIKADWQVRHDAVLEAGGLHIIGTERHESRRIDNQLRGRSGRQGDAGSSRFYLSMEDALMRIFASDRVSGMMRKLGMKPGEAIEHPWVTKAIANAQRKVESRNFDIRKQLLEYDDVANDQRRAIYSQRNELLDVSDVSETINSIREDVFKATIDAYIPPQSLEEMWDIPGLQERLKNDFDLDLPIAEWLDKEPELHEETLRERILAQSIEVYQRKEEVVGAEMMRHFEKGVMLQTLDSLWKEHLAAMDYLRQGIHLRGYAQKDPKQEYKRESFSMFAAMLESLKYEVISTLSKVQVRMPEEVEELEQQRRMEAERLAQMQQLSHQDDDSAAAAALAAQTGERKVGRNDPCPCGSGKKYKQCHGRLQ
# [2] = molecular target: T1, Ubiquitin-activating enzyme e1, putative (Leishmania donovani (strain BPK282A1)) (UniProt E9BSI1); assay: Leishmania donovani Ubiquitin Activating Enzyme (LdE1); assay type: functional; conditions: 30 µM
# T1 sequence (whole entry): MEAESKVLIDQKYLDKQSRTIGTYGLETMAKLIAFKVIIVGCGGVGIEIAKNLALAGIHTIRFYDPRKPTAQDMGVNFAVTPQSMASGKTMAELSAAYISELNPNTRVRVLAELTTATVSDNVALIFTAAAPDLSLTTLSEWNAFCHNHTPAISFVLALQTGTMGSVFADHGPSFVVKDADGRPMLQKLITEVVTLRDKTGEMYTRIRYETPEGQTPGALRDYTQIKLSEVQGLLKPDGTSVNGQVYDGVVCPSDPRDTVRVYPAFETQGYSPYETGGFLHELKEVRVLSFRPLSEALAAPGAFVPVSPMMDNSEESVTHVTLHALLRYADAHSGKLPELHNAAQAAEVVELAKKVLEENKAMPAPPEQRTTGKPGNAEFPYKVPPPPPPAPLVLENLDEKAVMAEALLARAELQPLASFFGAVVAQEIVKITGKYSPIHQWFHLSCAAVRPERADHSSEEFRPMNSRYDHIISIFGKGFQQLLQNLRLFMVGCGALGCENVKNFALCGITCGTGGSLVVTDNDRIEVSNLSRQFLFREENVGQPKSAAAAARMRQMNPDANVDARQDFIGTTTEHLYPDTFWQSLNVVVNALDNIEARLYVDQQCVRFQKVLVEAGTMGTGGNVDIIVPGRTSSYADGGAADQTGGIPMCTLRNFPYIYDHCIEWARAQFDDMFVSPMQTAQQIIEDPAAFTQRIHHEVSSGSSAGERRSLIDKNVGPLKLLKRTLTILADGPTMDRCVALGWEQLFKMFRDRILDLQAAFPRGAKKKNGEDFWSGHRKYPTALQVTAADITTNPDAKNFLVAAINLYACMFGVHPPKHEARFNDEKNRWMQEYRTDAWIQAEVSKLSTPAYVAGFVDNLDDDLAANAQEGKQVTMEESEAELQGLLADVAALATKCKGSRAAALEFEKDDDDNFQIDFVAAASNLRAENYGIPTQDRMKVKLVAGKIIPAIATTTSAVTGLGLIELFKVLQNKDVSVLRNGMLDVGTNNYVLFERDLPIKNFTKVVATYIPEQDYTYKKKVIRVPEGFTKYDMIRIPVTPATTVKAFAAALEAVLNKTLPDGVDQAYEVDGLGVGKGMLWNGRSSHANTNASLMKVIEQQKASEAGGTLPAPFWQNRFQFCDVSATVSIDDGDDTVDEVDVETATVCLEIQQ
# [3] = molecular target: AMP-activated protein kinase, AMPK (Homo sapiens) (UniProt P54646+O43741+P54619+Q9UGJ0+Q9Y478+Q13131+Q9UGI9); assay: AMP-dependent Kinase enzyme assay. An in vitro enzyme assay that detects ADP turnover that is directly proportional to AMPK activity. This uses naive AMPK that is activated during the assay with MK-8722; assay type: functional; conditions: 30 µM
# [4] = molecular target: Sialic acid-binding Ig-like lectin 9 (Homo sapiens) (UniProt Q9Y336); assay: Hs-Siglec9 ALPHAscreen SOP 20170721; conditions: 10 µM
# Sequence of Sialic acid-binding Ig-like lectin 9 (Homo sapiens) (Q9Y336 whole entry): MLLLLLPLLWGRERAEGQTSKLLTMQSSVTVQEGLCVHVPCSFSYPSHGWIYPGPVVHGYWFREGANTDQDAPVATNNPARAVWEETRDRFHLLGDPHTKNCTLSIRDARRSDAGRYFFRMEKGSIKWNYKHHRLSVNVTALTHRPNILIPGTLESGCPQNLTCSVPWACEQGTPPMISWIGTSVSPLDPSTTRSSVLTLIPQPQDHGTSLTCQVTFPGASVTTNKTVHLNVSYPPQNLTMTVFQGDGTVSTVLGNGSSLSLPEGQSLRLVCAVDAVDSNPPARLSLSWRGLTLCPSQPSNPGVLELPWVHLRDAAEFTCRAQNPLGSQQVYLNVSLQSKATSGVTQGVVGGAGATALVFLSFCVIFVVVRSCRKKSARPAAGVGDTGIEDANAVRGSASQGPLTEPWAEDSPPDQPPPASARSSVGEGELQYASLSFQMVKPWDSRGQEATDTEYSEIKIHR
# Trypanosoma cruzi = assay: Trypanosoma cruzi phosphomannomutase and mannose-1-phosphate guanylyltransferase assay; assay type: functional; conditions: 10 µM
# [5] = molecular target: T2, Arginase-2, mitochondrial (Homo sapiens) (UniProt P78540); assay: in vitro enzyme assay to detect the production of urea directly proportional to the activity of Arginase II; assay type: functional; conditions: 33.3 µM; also: in the data most compounds retested in dose-response had high values
# T2 sequence (whole entry): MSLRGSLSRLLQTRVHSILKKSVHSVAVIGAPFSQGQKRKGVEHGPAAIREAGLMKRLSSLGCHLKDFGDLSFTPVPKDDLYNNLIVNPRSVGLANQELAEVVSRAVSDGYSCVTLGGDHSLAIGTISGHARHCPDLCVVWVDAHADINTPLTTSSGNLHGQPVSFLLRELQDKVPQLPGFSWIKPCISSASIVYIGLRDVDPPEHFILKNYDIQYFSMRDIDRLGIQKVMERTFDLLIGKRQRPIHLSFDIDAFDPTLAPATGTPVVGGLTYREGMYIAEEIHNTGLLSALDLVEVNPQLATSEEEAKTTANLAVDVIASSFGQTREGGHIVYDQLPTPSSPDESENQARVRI
# [6] = molecular target: T3, Proteasome subunit beta (Trypanosoma cruzi) (UniProt O96673); assay: Trypanosoma cruzi proteasome chymotrypsin-like activity (TcProtChymo) assay.; also: in the data most compounds retested in dose-response had high values; assay type: functional; conditions: 9.37 µM
# T3 sequence (whole entry): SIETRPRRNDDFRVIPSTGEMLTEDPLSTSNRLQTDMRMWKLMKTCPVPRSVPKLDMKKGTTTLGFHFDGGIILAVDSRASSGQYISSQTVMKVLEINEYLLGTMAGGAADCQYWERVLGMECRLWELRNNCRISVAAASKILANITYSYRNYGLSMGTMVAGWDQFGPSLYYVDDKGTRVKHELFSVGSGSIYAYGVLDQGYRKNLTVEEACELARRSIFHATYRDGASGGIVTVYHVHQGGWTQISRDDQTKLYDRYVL
# Homo sapiens = species: Homo sapiens; assay: To identify inhibition of the IFN signalling (Jak-Stat) pathway via expression of an eGFP reporter gene under the control of an IFN-stimulated response element (ISRE) containing MxA promoter.; assay type: functional; conditions: 30 µM
# [7] = molecular target: T4, Tyrosyl-tRNA synthetase, putative (Trypanosoma cruzi (strain CL Brener)) (UniProt Q4DSP6); assay: Trypanosoma cruzi tyrosyl tRNA synthetase (TcYRS) _High Tyrosine SOP; assay type: functional; conditions: 30 µM; also: in the data most compounds retested in dose-response had high values
# T4 sequence (whole entry): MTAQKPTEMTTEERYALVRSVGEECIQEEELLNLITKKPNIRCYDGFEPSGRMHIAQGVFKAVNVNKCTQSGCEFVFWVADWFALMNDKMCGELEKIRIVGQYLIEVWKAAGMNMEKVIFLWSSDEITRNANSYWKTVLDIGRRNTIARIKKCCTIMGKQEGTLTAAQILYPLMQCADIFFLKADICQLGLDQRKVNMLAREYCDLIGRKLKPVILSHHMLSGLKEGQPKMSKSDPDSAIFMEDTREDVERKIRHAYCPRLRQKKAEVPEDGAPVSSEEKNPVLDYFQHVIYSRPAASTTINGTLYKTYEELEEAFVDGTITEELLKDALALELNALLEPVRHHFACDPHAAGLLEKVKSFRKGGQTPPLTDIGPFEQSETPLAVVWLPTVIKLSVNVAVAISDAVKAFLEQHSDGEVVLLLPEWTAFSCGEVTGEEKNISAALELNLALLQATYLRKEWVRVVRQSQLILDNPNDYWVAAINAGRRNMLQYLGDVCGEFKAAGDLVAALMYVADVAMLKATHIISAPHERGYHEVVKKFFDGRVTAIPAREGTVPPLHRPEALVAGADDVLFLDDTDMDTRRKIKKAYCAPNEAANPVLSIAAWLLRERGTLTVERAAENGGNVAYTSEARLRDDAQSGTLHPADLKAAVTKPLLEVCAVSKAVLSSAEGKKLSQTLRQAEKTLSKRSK
# [8] = molecular target: T4, Tyrosyl-tRNA synthetase, putative (Trypanosoma cruzi (strain CL Brener)); assay: Trypanosoma cruzi tyrosyl tRNA synthetase (TcYRS) SOP; assay type: functional; conditions: 30 µM
# [9] = molecular target: Chromo domain-containing protein 1 (Saccharomyces cerevisiae (strain ATCC 204508 / S288c) (Baker's yeast)) (UniProt P32657); assay: ScCHD-1 Enzyme Inhibition Assay; assay type: functional; conditions: 30 µM; also: in the data most compounds retested in dose-response had high values
# Sequence of Chromo domain-containing protein 1 (Saccharomyces cerevisiae (strain ATCC 204508 / S288c) (Baker's yeast)) (P32657 whole entry, the tested form may be a part): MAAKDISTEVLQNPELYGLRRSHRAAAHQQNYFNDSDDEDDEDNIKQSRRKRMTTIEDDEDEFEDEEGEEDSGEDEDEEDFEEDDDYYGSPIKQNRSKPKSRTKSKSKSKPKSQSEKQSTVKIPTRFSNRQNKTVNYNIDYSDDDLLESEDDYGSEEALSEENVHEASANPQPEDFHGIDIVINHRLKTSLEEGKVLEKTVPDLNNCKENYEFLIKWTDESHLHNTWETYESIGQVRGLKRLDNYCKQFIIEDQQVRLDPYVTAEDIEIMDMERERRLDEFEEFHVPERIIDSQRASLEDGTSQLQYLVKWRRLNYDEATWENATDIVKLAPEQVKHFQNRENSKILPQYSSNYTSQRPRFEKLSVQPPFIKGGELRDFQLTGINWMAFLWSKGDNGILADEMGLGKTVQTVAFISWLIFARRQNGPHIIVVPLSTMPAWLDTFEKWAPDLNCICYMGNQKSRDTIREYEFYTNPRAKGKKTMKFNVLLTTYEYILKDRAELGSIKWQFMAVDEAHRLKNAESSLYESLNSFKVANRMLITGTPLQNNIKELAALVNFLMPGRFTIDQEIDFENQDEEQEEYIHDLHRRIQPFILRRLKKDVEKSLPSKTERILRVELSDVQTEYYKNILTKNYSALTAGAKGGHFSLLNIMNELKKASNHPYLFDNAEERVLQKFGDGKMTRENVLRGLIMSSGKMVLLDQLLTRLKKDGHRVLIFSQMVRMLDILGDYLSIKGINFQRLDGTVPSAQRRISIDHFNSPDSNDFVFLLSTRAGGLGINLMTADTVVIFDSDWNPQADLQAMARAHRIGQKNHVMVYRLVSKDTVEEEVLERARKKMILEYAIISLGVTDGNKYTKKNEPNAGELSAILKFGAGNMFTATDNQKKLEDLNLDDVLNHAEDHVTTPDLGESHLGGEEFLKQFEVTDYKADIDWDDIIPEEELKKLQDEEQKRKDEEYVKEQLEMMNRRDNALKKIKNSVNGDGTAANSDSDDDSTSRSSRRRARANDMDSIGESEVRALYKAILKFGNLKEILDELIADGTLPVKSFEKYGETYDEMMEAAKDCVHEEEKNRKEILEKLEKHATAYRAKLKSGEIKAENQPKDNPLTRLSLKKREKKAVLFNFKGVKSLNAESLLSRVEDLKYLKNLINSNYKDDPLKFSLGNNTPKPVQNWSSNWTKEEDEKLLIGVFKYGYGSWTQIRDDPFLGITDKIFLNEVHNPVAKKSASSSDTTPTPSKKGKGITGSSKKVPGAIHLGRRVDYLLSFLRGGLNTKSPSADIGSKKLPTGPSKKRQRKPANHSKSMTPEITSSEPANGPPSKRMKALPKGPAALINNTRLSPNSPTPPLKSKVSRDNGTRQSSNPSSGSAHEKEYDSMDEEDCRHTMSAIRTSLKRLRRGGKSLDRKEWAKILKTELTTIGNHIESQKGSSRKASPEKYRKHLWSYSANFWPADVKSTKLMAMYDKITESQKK
SMILES,Percent Effect [1] [%],Percent Effect [2] [%],Percent Effect [3] [%],Percent Effect [4] [%],Percent Effect (Trypanosoma cruzi) [%],Percent Effect [5] [%],Percent Effect [6] [%],Percent Effect (Homo sapiens) [%],Percent Effect [7] [%],Percent Effect [8] [%],Percent Effect [9] [%]
NC(=O)C1CN(C(=O)Nc2cc(Cl)cc(Cl)c2)CCO1 (stereo unspecified),-2.58,0,0.0499,4.99,4.17,-3.19,12.1,22.7,4.17,11.1,2.8
CCc1cccc(NS(=O)(=O)c2cc3c(c(C(=O)O)c2)OCCO3)c1,-5.6,1.27,-5.84,0.409,-1.33,-0.645,20.9,-2.39,-7.29,-7.59,-30.6
CN(Cc1cnn(C)c1)C(=O)NC1CCN(c2ncccn2)CC1,-7.21,13,1.2,-4.13,-10.7,-0.356,6.25,25.2,1.94,2.44,-8.45
Fc1cc(CNCc2ccc3c(c2)CCO3)ccc1N1CCOCC1,-0.571,-8.11,-9.24,-2.02,0,-2.86,6.38,2.17,-2.65,0,-3.66
Cc1nc(CN2CCc3ncnc(C)c3CC2)cs1,-4.35,0,0.161,1.66,4.99,3.5,10.3,-27.4,2.16,7.69,4.23
O=C(O)C1(Cc2cc(-c3ccc(F)cc3F)no2)CCOCC1,-4.49,4.05,11,-5.88,-8.3,-9.51,14.2,6.33,-4.3,-1.3,-7.79
Cc1ccc(NC2CCN(C(=O)c3cccc(F)c3F)CC2)nn1,0.567,-6.33,2.51,4.94,0.308,-0.645,1.54,10.2,4.17,5.06,-24.5
Cc1ccccc1[C@@H]1CN(C(=O)c2ccc3[nH]nnc3c2)C[C@H]1C(=O)O,-4.25,-11,4.06,1.72,-5.75,0.399,8.65,2.78,3.12,3.7,2.93
Cc1cccc(CN2CCc3c(nc(N4CCCCC4C)[nH]c3=O)C2)n1 (stereo unspecified),-3.88,4.05,13,7.92,-3.36,0.232,9.36,13.8,7.53,9.09,2.2
Cc1noc(NC(=O)c2ccc(C)c(F)c2)n1,-3.93,20.2,3.63,-2.91,4.63,0,11.7,64,9.36,26.6,-5.98
CC(=O)N1CCCN(C(=O)NCCc2ccc(Cl)s2)CC1,-2.98,-1.27,2.05,0.11,2.97,-4.95,6.35,15.8,3.12,7.59,7.14
